According to ChEMBL document CHEMBL3433997, “St. Jude Leishmania screening dataset” (2016):

Experiments:
Type in all cases: functional
[1] = biological target: Solute carrier family 2, facilitated glucose transporter member 1 (Homo sapiens) (UniProt P11166); assay: ST_JUDE_LEISH: Cytotoxicity at 2uM final concentration against transgenic Leishmania Mexicana promastigotes LmGLUT1 that are glucose transport deficient and complemented with the human glucose transporter GLUT1. Activity is measured by DNA content using SYBR green in vitro
[2] = biological target: Hexose transporter 1 (Plasmodium falciparum) (UniProt O97467); assay: ST_JUDE_LEISH: Cytotoxicity at 2uM final concentration against transgenic Leishmania Mexicana promastigotes LmPfHT that are glucose transport deficient and complemented with the Plasmodium falciparum hexose transporter. Activity is measured by DNA content using SYBR green in vitro
[3] = biological target: Glucose transporter (Leishmania mexicana) (UniProt O61059); assay: ST_JUDE_LEISH: Cytotoxicity at 2uM final concentration against transgenic Leishmania Mexicana promastigotes LmGT2 that are glucose transport deficient and complemented with the L. Mexicana glucose transporter 2. Activity is measured by DNA content using SYBR green in vitro

Sequence of Solute carrier family 2, facilitated glucose transporter member 1 (Homo sapiens) (P11166 whole entry): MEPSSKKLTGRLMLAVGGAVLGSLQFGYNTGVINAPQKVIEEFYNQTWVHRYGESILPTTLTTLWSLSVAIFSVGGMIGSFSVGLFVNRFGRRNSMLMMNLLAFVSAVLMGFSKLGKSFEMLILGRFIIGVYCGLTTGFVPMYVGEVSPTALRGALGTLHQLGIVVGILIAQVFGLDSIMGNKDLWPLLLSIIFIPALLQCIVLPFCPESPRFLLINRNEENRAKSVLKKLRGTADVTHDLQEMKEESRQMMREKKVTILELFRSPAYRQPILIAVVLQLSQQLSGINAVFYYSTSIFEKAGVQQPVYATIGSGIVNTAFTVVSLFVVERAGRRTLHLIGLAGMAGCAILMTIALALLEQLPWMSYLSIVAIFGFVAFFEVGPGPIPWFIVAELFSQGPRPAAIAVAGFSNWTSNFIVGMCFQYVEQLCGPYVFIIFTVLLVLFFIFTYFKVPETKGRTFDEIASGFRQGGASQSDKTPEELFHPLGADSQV

SMILES	inhibition [1]	inhibition [2]	inhibition [3]
Cc1[nH]c(C)c(-c2ccc(-c3ccccc3Cl)nc2)c(=O)c1Cl	3.05%	3.94%	3.11%
COc1ccc(C2CCN(CCCCNC(=O)c3ccc(NC(=O)c4ccc(Cl)cc4)cc3)CC2)c(C)c1	-0.79%	-0.57%	-2.18%
Cc1ccoc1C(=O)Nc1cccc(-c2cccc(-c3nc4cccc(C)c4[nH]3)c2)c1	7.85%	5.09%	4.05%
COc1cc2nc(NCCc3cccc(Cl)c3)nc(NCc3ccccc3)c2cc1OC	5.15%	6.21%	1.06%
CCOCc1cnc(C)nc1CNC(=O)c1c(C)[nH]c2ccc(C)cc12	0.96%	0.7%	1.12%
CN1CCN(CC(=O)Nc2ccc(-c3csc(-c4nc5ccccc5[nH]4)c3)cc2)CC1	-0.59%	0.35%	-2.28%
O=C(CCCCCNC(=O)c1ccc(O)c(-c2ccc(Cl)c(Cl)c2)c1)NCCN1CCCCC1	2.71%	2.46%	3.45%
COc1ccc2[nH]c(C)cc(=NN=Cc3cccc(Cl)c3)c2c1	-0.18%	4.08%	-1.05%
COc1ccc(-c2cc(C(=O)N[C@@H](CC3CCCCC3)C(=O)NCCN3CCCC3)ccc2O)cc1	0.33%	1.9%	1.32%
CCCCOc1cc(OC)c2ccccc2c1CCNCCCCNCCc1c(OCCCC)cc(OC)c2ccccc12	105%	106%	104%
COCCCNc1sc(S(=O)(=O)c2ccccc2)nc1S(=O)(=O)c1ccc(Cl)cc1	3.07%	3.36%	1.01%
Cc1cccc(C)c1CNc1nc(N2CCOCC2)cc2c(C)c(C)[nH]c12	3.7%	3.43%	4.38%
CC(C)c1ccc(-c2noc(SCC(=O)N3CCCCC3C)n2)cc1 (configuration not stated)	-2.1%	1.89%	-2.55%
Cc1cccc2nc(-c3ccc(-c4ccc(CN5CCN(c6ccc(C#N)cn6)CC5)cc4)s3)[nH]c12	5.16%	6.3%	-0.38%
Cc1ccc(CN2CCN(Cc3cccc(NC(=O)c4cccs4)c3)CC2)cc1C	2.28%	2.39%	1.91%
CCCOc1cccc(C(=O)N[C@@H](Cc2ccccc2)[C@H](O)CNCc2cccc(OC)c2)c1	0.22%	0.92%	-3.25%
O=c1cc(NCCCNCc2scc(I)c2I)[nH]c2ccccc12	4.34%	5.49%	4%
O=C(c1cc(-c2cccs2)n[nH]1)N1CCN(S(=O)(=O)c2ccc(Cl)s2)CC1	3.98%	1.77%	2.9%
Fc1ccc2c(NN=Cc3ccccc3)ccnc2c1	2.29%	1.07%	-1.55%
O=C(Nc1ccc(Cl)cc1)Nc1ccc(-c2cccc(-c3nc4ccccc4[nH]3)c2)cc1	1.48%	2.71%	-1.97%
COc1cc2c(cc1C(F)(F)F)N(C(=O)Nc1cc(F)cc(-c3cncnc3)c1)CC2	11.6%	1.94%	0.07%
Cc1cc(Oc2ccc(-n3ccnc3)cc2)nc(N2CCN(CCCN3CCCC3)CC2)n1	4%	5.53%	2.69%
CCOc1ccc(NC(=O)c2ccc(NCCCN3CC(C)CC(C)C3)c([N+](=O)[O-])c2)cc1 (configuration not stated)	2.9%	0.9%	1.09%

SMILES	inhibition [1]	inhibition [2]	inhibition [3]
Cc1cc(C)cc(OCC(O)CN(Cc2cc(Cl)cc(Cl)c2)C(=O)Nc2ccc([N+](=O)[O-])cc2)c1 (configuration not stated)	4.12%	3.99%	5.26%
Nc1ccc2nc(C=Cc3ccccc3)[nH]c2c1	1.45%	0.85%	3.06%
CC(=O)Nc1ccc(OCCN(CC(C)C)c2ccc(C(F)(F)F)c(C#N)c2)c(Cl)c1	6.51%	10.4%	8.7%
O=C(NCc1ccc(C(=O)NCc2cccc3ccccc23)cc1)c1ccc(O)c(-c2ccc(Cl)c(Cl)c2)c1	0.64%	2.17%	0.96%
Cc1[nH]c(C)c(-c2ccc(OCc3cc(C(F)(F)F)cc(C(F)(F)F)c3)nc2)c(=O)c1Cl	6.26%	9.78%	4.84%
O=C(Nc1cccc(-c2cccc(-c3nc4cc(F)ccc4[nH]3)c2)c1)Nc1ccc2c(c1)OCO2	1.84%	4.87%	-1.13%
CC(C)(C)OC(=O)NCc1ccc(Nc2nnc(-c3ccc(OCC(=O)NCc4ccc(C(C)(C)C)cc4)c([N+](=O)[O-])c3)o2)cc1	2.12%	1.65%	-0.53%
O=C(Nc1cc(C(F)(F)F)cc(C(F)(F)F)c1)Nc1cc(C(F)(F)F)cc(C(F)(F)F)c1	1.91%	4.29%	3.86%
CN(C)CCNC(=O)c1ccc(-c2ccc3c(Nc4ccccc4)c(C(N)=O)cnc3c2)cc1	1.31%	1.74%	2.36%
NC1CCN(Cc2ccc(-c3cccc(-c4nc5ccccc5[nH]4)c3)cc2)C1 (configuration not stated)	5.49%	5.29%	5.76%
COc1ccc2c(CNCCCCCCNCc3c(OC)ccc4cc(OC)ccc34)c(OC)ccc2c1	109%	107%	112%
COc1ccc2nc(-c3ccc(C(=O)NCCCN4CCN(c5cc(Cl)ccc5OC)CC4)cc3OC)[nH]c2c1	2.79%	1.93%	3.01%
O=C(N[C@H]1CCN(Cc2ccc(OCCCN3CCCCC3)cc2)C1)c1ccc(Oc2ccccc2)cc1	72.1%	19.9%	13.7%
COc1cc2ccccc2cc1OCCCN1CCN(CC(c2ccc(F)cc2)N2CCN(C(C)C)CC2)CC1 (configuration not stated)	-2.97%	-0.78%	2.29%
Clc1cc(Nc2ncnc3cc(C#C[C@H]4CCCN4)sc23)cc2nc(Cc3ccccc3)[nH]c12	1.94%	-0.56%	-1.61%
O=C(NCCCCN1CC=C(c2ccc3c(c2OCc2ccccc2)CCCC3)CC1)c1ccc(-c2ccc(C(F)(F)F)cc2)cc1	-1.51%	-1.29%	-2.15%
CCN(CC)CCNC(=O)c1ccc(NC(=O)c2cc3c(C)nn(-c4ccc(Cl)cc4)c3s2)cc1	2.43%	2.37%	1.83%
O=C(NCCCCN1CCN(c2cccc3ccccc23)CC1)c1ccc(NC(=O)c2ccc(Cl)cc2)cc1	2.65%	2.81%	2.29%
Cc1ccc(Cc2c(N)nc3nc(N)nc(N)c3c2C)cc1	4.96%	8.67%	6.55%
O=C(NC1CCN(CCC(NC(=O)c2ccccc2)c2ccc(Cl)c(Cl)c2)CC1)c1ccc(Cl)cc1 (configuration not stated)	3.39%	2.33%	1.88%
CCCc1cc2c3c(N)nc(N)nc3ccc2n1CC	6.73%	8.39%	4.29%
CN(C)C(=O)c1ccc(CN(Cc2cccc(OC(C)(C)C)c2)Cc2ccc3c(c2)OCCO3)cc1	0.24%	-0.56%	1%
CCOc1cc(Cl)c(C(C)NC(=O)c2ccccc2)cc1OCC (configuration not stated)	1.69%	3.65%	3.01%

SMILES	inhibition [1]	inhibition [2]	inhibition [3]
O=C(Nc1cccc(C(F)(F)F)c1)c1ccc(S(=O)(=O)NC2CCN(CC3CCCCC3)C2)cc1 (configuration not stated)	3.79%	3.31%	4.54%
COc1ccc(CNC2CCN(C)CC2)cc1-c1ccc(S(=O)(=O)NCc2ccccc2)c(C)c1	7.68%	8.41%	7.94%
CC(C)(C)c1ccc(CN2CCCCC(NC(=O)c3cc(-c4cccc(Cl)c4)cs3)C2)cc1 (configuration not stated)	-0.16%	-0.87%	-6.21%
O=C(/C=C/c1ccc(C(F)(F)F)cc1)NCCCCCN1CCCN(C(=O)Nc2ccc(Cl)cc2)CC1	5.01%	4.49%	1.84%
CN1CCN(Cc2cc(NC(=O)c3ccc(-c4ccc(Cl)cc4Cl)cc3)ccc2-c2ccccc2)CC1	6.54%	2.47%	-0.1%
c1ccc(Oc2ccc(Nc3ccnc4cc(-c5ccc(CNCCN6CCOCC6)o5)ccc34)cc2)cc1	2.2%	2.86%	0.92%
CCC(C(C)C)n1ccc2c3c(N)nc(N)nc3ccc21 (configuration not stated)	81.6%	84.6%	66.6%
COc1cc(C2CCN(CCCCNC(=O)c3ccc(NC(=O)c4ccc(Cl)c(Cl)c4)cc3)CC2)ccc1OC(C)C	1.53%	4.29%	1.53%
Fc1ccc2[nH]c(-c3ccc(-c4ccc(CNCC5CCCO5)cc4)s3)nc2c1 (configuration not stated)	11.9%	9.33%	11%
COc1ccc2ncc(F)c(CCN3CC(O)C(CNCc4ccc5c(c4)OCCO5)C3)c2n1 (configuration not stated)	6.54%	4.38%	-0.93%
C=CCc1ccc(C2CCN(CCCCNC(=O)c3ccc(NC(=O)c4ccc(Cl)cc4)cc3)CC2)cc1	0.91%	0.58%	0.46%
CN(C)CCN(C)Cc1ccc(-c2ccc3c(Nc4ccc(F)cc4Cl)ccnc3c2)o1	1.3%	0.81%	-0.21%
CC(=O)c1ccc(-c2cccc3c(CC(=O)Nc4ccc5nccc(N6CCN(C)CC6)c5c4)cccc23)cc1	0.38%	1.03%	-1.81%
Cc1cc(NC2CCN(CC3CCCCC3)C2)nc(Nc2ccc(Cl)cc2)n1 (configuration not stated)	3.89%	3.7%	2.63%
Cn1cc(C2CCN(CCCCNC(=O)c3sc(-c4ccc(C(F)(F)F)cc4)nc3CO)CC2)c2ccccc21	-3.34%	-1.85%	-0.2%
O=C(Nc1ccc(S(=O)(=O)N2CCCC2)cc1)c1cc(-c2cccnc2)nc2ccc(Cl)cc12	7.34%	2.97%	3.06%
Cc1cc(-c2cccc3c(C(=O)N4CCc5cc6nccc(N7CCN8CCC[C@H]8C7)c6cc54)cccc23)cc(C)n1	1.99%	-1.7%	2.83%
CCc1ccc(CN2CCC(CN(c3ccc(N4CCOCC4)c(F)c3)S(=O)(=O)c3ccc(C(C)(C)CC)cc3)CC2)cc1	3.54%	0.74%	3.68%
Nc1ccn([C@@H]2O[C@H](COC(c3ccccc3)(c3ccccc3)c3ccccc3)[C@@H](O)[C@@H]2O)c(=O)n1	3.1%	4.86%	4.4%
CCNc1cc(C(=O)N[C@@H](Cc2ccccc2)[C@H](O)CNC2(C)CCCCC2)cc(N2CCCCS2(=O)=O)c1	1.96%	-0.16%	-0.26%
CCN1CCN(CCCNc2ccnc3cc(Cl)ccc23)CC1	0.93%	2.24%	2.15%
Cc1ccc2nc3sc(C(=O)NCCCN4CCC(N5CCCCC5)CC4)cc3cc2c1	-0.92%	3.13%	3.19%
Cn1cc(-c2ccccc2C(=O)O)c(=O)c2cc(Cl)ccc21	2.25%	1.87%	2.49%
